Assay results reported in PubChem BioAssay AID493216 (National Center for Advancing Translational Sciences (NCATS), 2011).
Activity calls are given as the source filed them. Calls come from the whole dose curve.

Molecular target: Polyunsaturated fatty acid lipoxygenase ALOX12 (Homo sapiens) (UniProt P18054)
Assay: Inhibitors of 12-hLO (12-human lipoxygenase): Cuvette-Based Hit Assay for Validation of Followup Compounds
Conditions: purified 12-hLO, cuvette absorbance 234 nm
Outline: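 Rate of product formation by 12-hLO tracked by 234 nm absorbance to completion, substrate 10 uM arachidonic acid, pH 8.0 HEPES with 0.01% Triton X-100. Enzyme 50-200 nM; typically five inhibitor concentrations give IC50.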

Polyunsaturated fatty acid lipoxygenase ALOX12 (Homo sapiens), sequence (P18054 whole entry, looked up): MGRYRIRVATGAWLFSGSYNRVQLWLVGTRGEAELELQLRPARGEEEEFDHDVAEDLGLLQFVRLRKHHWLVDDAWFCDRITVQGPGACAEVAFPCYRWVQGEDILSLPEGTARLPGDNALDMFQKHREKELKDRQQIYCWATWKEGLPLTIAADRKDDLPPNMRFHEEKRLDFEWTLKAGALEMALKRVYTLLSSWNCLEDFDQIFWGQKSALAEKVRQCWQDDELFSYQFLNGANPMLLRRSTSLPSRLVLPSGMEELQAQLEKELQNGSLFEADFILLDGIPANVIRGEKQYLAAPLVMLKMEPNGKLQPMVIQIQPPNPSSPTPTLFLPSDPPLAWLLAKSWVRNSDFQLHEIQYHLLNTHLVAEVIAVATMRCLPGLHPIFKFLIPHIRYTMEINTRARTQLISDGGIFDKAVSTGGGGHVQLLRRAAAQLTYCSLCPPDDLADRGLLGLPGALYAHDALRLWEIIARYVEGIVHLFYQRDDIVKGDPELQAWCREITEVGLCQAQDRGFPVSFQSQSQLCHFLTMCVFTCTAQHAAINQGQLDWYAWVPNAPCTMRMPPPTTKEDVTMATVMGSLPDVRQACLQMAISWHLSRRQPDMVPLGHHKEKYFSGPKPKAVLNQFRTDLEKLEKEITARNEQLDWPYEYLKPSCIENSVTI

Potency, active:
COc1ccc(NC2=NCC(Cc3ccc(Br)cc3)S2)cc1 (stereo unspecified) 36.6 µM
COc1ccc(-c2n[nH]c(C(F)(F)F)c2-c2cc3ccccc3o2)c(O)c1 21 µM
COc1ccc(-c2n[nH]c(C)c2-c2ccc(Cl)cc2)c(O)c1 19.4 µM
COc1ccc(Cc2nc(C(=O)Nc3ccc(OC)cc3)cs2)cc1 35.8 µM
Oc1ccc(Cl)cc1-c1cc(-c2ccco2)[nH]n1 21.5 µM
Cc1[nH]nc(-c2ccc(O)cc2O)c1Oc1ccccc1 27 µM
O=C(CSc1n[nH]c(-c2ccccc2)n1)c1ccc(O)c(O)c1 24.2 µM
N#CC1=C(N)Oc2n[nH]c(-c3cccs3)c2C1C1CCCCC1 (stereo unspecified) 7.69 µM
CCc1ccc(S(=O)(=O)/N=C2/C=C(Sc3ncn[nH]3)C(=O)c3ccccc32)cc1 23.2 µM
Cc1ccc(C(=O)Nc2nnc(-c3ccco3)o2)cc1 6.52 µM
COc1cc(CNc2ccc(N3CCCC3)cc2)ccc1OCc1ccccc1 25 µM
